The record followed here is ChEMBL document CHEMBL1156829.

The full ranking holds about 5,400 compounds; the median of “IFI” is about 2, and the highest 2% start at about 22. Many of the other results were omitted from the sample, so the highest values are more common in it than they were.

This assay in a line: NOVARTIS: Inhibition Frequency Index (IFI) - the number of HTS assays where a compound showed > 50% inhibition/induction, expressed as a percentage of the number of assays in which the compound was tested. The class given is functional.
For `OC1(c2ccc3ccccc3c2)c2c(c3ccccc3c3ccccc23)C2=NCCN21` (stereo not drawn), the IFI was determined as 3.25%.

Regarding `COc1cc2nc(NCC3CCCO3)n3nc(-c4ccccc4)nc3c2cc1OC` (stereo not drawn), the IFI came to 2.27%.

As for `COc1ccc(-c2n(C)c3ccccc3[n+]2CC(=O)OC2CC(C)CCC2C(C)C)cc1` (stereo not drawn), the IFI was determined as 22.7%.

Regarding `CNC1=C(N(Cc2ccc(Cl)c(Cl)c2)C(C)=O)C(=O)c2ccccc2C1=O`, the IFI came out at 14.3%.

Compound `O=S(=O)(NC1CCCC1)c1cccc2nonc12` registered an IFI of 0%.

`CCc1ccc(-n2c(C(CC)N(CCC(C)C)C(=O)Nc3ccc(Cl)c(Cl)c3)nc3ccccc3c2=O)cc1` (stereo not drawn) registered an IFI of 6.67%.

`CCOC(=O)C1CCN(C(=O)c2cc(C(C)(C)C)nn2Cc2ccc(Cl)cc2Cl)CC1` returned an IFI of 1.63%.

`CCOc1cccc2oc(=O)c(C(=O)Nc3cc(C(C)(C)C)on3)cc12` had an IFI of 0%.

As to `CCCN1/C(=C/c2sc3ccccc3[n+]2CC)C=Cc2ccccc21`, the IFI turned out to be 23.1%.

`c1cncc(-c2nc3cc(-c4ccc5[nH]c(-c6cccnc6)nc5c4)ccc3[nH]2)c1` registered an IFI of 5.56%.

For the compound `O=C(Nc1cccc(Oc2ccccc2)c1)NC(CN1CCCC1)c1ccccc1` (stereo not drawn), the IFI worked out at 7.04%.

`CCN1/C(=C/c2sc3ccc(OC)cc3[n+]2CC)C=Cc2cc(C)ccc21` showed an IFI of 23.1%.

The compound `CN(C)c1cc[n+](CC(=O)c2ccc(Cl)cc2)cc1` displayed an IFI of 0%.

Compound `CCn1c(/C=C/N(C)c2ccccc2)[n+](CC)c2cc(Cl)ccc21` came in with an IFI of 6.25%.

In turn, `Cc1ccc(S(=O)(=O)N=C2C=C(Sc3nc4ccccc4[nH]3)C(=O)c3ccccc32)cc1` gave an IFI of 12.7%.

For `C=CCSC1=NC2(CC(c3ccccc3)c3cc(Cl)c(O)cc3O2)CC(C)(C)N1` (stereo not drawn), the IFI turned out to be 0%.

Turning to `Cc1ccc(C(=O)C(C)[n+]2ccc(N(C)C)cc2)cc1` (stereo not drawn), the IFI was found to be 0%.

`COc1ccc(/C=C(/C#N)C(=O)Nc2cccc3ccccc23)cc1` registered an IFI of 0%.

Compound `COc1ccccc1NC1=CC(=NS(=O)(=O)c2ccccc2)c2ccccc2C1=O` registered an IFI of 21.4%.

Regarding `CC[n+]1c(C=C2Sc3ccccc3N2CCO)sc2ccccc21`, the IFI was 4.69%.

`c1ccc(C2=NN(c3ccccc3)C(c3ccc4c(c3)OCO4)N2c2ccc(N3CCOCC3)cc2)cc1` (stereo not drawn): the IFI stood at 23.1%.

As for `COc1cccc2cc(-c3nc(-c4ccccc4)cs3)c(=O)oc12`, the IFI stood at 6.45%.

The compound `O=C(Nc1cccc(Cl)c1)c1cc2ccccc2cc1O` returned an IFI of 9.62%.

`Brc1ccc(C=Nc2ccc(-c3nc4cc(-c5ccc6[nH]c(-c7ccc(N=Cc8ccc(Br)cc8)cc7)nc6c5)ccc4[nH]3)cc2)cc1` gave an IFI of 23.1%.

Compound `O=c1c2ccccc2[nH]c2ccc(F)cc12` showed an IFI of 0%.

`COc1cccc(CNc2ncnc3sc(C(=O)NCC4COCCO4)c(C)c23)c1OC` (stereo not drawn) registered an IFI of 1%.

With `CC(c1nc2ccccc2c(=O)n1C)N1CCN(C(=O)C(C)(C)C)CC1` (stereo not drawn), the IFI was 0%.

`CCS/C(Cl)=C(/NC(=O)c1ccccc1)[P+](c1ccccc1)(c1ccccc1)c1ccccc1` had an IFI of 3.57%.

`CCCCSc1oc(C)nc1[P+](c1ccccc1)(c1ccccc1)c1ccccc1` registered an IFI of 22.2%.

`COc1ccc2nc(-c3ccccc3)cc(NCCN(C)C)c2c1` showed an IFI of 3.51%.

As to `Cc1ccc(Nc2nc(-c3ccccn3)cs2)cc1`, the IFI was determined as 3.62%.

Turning to `N#Cc1c(-c2ccccc2)cc(N2CCN(Cc3ccc(Cl)cc3)CC2)n2c1nc1ccccc12`, the IFI is 7.5%.

`CC[C@H](C)C[C@H]1CC[C@](O)([C@](C)(O)C(=O)N[C@@H]2C(=O)N3NCCC[C@@H]3C(=O)N(O)[C@@H](C)C(=O)NCC(=O)N3NCCC[C@H]3C(=O)N(O)[C@H](C)C(=O)O[C@H]2C(C)C)O[C@@H]1C` displayed an IFI of 34.4%.

Consider `COc1ccccc1NC1=CC(=NS(=O)(=O)c2cccs2)c2ccccc2C1=O`, for which the IFI was 7.69%.

Turning to `CSc1oc(-c2ccccc2)nc1C(N)=O`, the IFI turned out to be 0%.

In turn, `COc1ccc(S(=O)(=O)N=C2C=C(Nc3ccccc3OC)C(=O)c3ccccc32)cc1` returned an IFI of 23.1%.

`Nc1ccc(-c2nc3cc(Cc4ccc5[nH]c(-c6ccc(N)cc6)nc5c4)ccc3[nH]2)cc1`: the IFI is 10.3%.

Consider `CCOc1cc(-c2nnc3[nH]c(=O)n(C)c(=O)c3n2)ccc1OC(C)C`, for which the IFI amounted to 4.44%.

The compound `COc1ccc(/C=C/c2nc(=O)c3ccccc3o2)cc1` gave an IFI of 0%.

Compound `CCOC(=O)c1c(N=Cc2cccc(OC)c2O)sc2c1CCN(C)C2` showed an IFI of 0%.

`CCN1/C(=C/c2cccc[n+]2C)C=Cc2ccccc21` showed an IFI of 8.33%.

Compound `CCN1/C(=C/c2sc3ccc(I)cc3[n+]2CC)C=Cc2ccccc21` displayed an IFI of 15.4%.

Compound `OC1(c2ccc(Br)cc2)CCN(C2CCN(Cc3ccccc3)CC2)CC1` showed an IFI of 1.57%.

For `O=C(Nc1ccc2oc(-c3cccc4ccccc34)nc2c1)c1ccc([N+](=O)[O-])o1`, the IFI amounted to 7.14%.

The compound `CO[C@H]1C[C@H](C)Cc2cc(O)cc(c2)NC(=O)C(C)=CCC[C@H](OC)[C@@H](OC(N)=O)C(C)=CC(C)[C@H]1O` (stereo partly drawn) returned an IFI of 9.62%.

As to `Oc1ccc(-c2cncc(NCc3ccccc3)n2)cc1`, the IFI was 0%.

Compound `O=S(=O)(NCCCCNc1ccnc2cc(Cl)ccc12)c1ccc(F)cc1` returned an IFI of 1.85%.

Turning to `Cc1ccccc1C[n+]1cc(-c2ccc(Cl)cc2)n2c1CCC2`, the IFI turned out to be 7.14%.

On to `Cc1ccc(S(=O)(=O)N=C2C=C(Sc3nnc[nH]3)C(=O)c3ccccc32)cc1`, for which the IFI turned out to be 25%.

With `CC(=O)N(C1=C(N2CCCC2)C(=O)c2ccccc2C1=O)c1ccc(F)cc1`, the IFI stood at 8.11%.

In turn, `CC1(C)C2CCC(C2)C1(C)NC(=S)NN=Cc1ccccn1` (stereo not drawn) showed an IFI of 26%.

The compound `Nc1nc(Nc2cccc(Cl)c2)n[nH]1` registered an IFI of 1.07%.

As for `c1cn2c(-c3ccc(N4CCOCC4)cc3)cnc2c(NCc2ccc3c(c2)OCO3)n1`, the IFI was determined as 0%.

`CCCCCC[P+](N(CCC)CCC)(N(CCC)CCC)N(CCC)CCC` displayed an IFI of 29.1%.

Regarding `COc1ccc(CCNc2nc(NCCCn3ccnc3)ncc2C(=O)NCC(C)C)cc1OC`, the IFI was 1.92%.

`NS(=O)(=O)c1ccc(CCNC(=O)/C=C/c2ccc3c(c2)OCO3)cc1` displayed an IFI of 0%.

`Cn1c2c([n+](C)c1CCl)C(=O)c1ccccc1C2=O` came in with an IFI of 35.7%.

Regarding `CN1c2ccccc2N(C)C1c1ccc2c(c1)OCO2`, the IFI was 0.621%.

Compound `O=C(Nc1cc(C(F)(F)F)cc(C(F)(F)F)c1)Nc1ccc2nnsc2c1` registered an IFI of 12.8%.

`CCN1/C(=C/c2ccc3ccccc3[n+]2CC)C=Cc2ccccc21` returned an IFI of 22.7%.

`O=C1Cc2c([nH]c3ccc(OCc4ccccc4)cc23)C2CC=CCC12` (stereo not drawn) registered an IFI of 0%.

`Cc1ccc(S(=O)(=O)NC(Cc2ccccc2)C(=O)N2CCC(C3CCN(C(=O)c4ccc([N+](=O)[O-])o4)CC3)CC2)cc1` (stereo not drawn): the IFI amounted to 7.69%.

`COc1ccc(OC)c(C2CC(=O)C3=C(C2)NC(=O)CC3c2ccc([N+](=O)[O-])cc2)c1` (stereo not drawn) came in with an IFI of 0%.
